In paper PMC5540273 (PLoS ONE, 2017):

Test system: T1, ERK2
T1 construct: gene MAPK1
Details: concentration: 1 μM,replicates: in singlicate; n = 1
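Note: KINOMEscan kinase panel screen.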

SMILES | %Inh [%]
O=C(Nc1cccc(C(F)(F)F)c1)c1cccc(Oc2ccc3nccn3n2)c1 | 7
CCCC(=O)Nc1n[nH]c2ncccc12 [SB-601436] | 0
C[C@@H]1CNc2c(sc3ccc4nc(-c5ccc(O)cc5)ccc4c23)C(=O)N1 | 16
COC(=O)c1cccc(NC(=O)NC2CCN(c3ccnc(NCc4ccc(F)cc4)n3)CC2)c1 [GSK1379860] | 14
CC(=O)Nc1ccc(-c2cc3ncnc(SCC(=O)O)c3s2)cc1 | 9
NC(=O)c1ccc(-c2cc3ncnc(SCC(=O)O)c3s2)cc1 | 4
C[C@@H]1CCN(C(=O)N2CCCC2)C[C@@H]1N(C)c1ncnc2[nH]ccc12 | 14
CCn1c(-c2nonc2N)nc2cncc(Br)c21 [SB-738004] | 6
Cc1ccc(CC(=O)N2CCc3cc(-c4cn(C)c5ncnc(N)c45)ccc32)cc1 [GSK2634758] | 6
Nc1nccc(-c2ccc3c(N)n[nH]c3c2)n1 [GSK1034945] | 0
COc1cccc(C2=C(Nc3cccc(Cl)c3)C(=O)NC2=O)c1 [SB-341556] | 0
Cc1n[nH]c2cc(Nc3ccnc(Nc4cccc(CN5CCOCC5)c4)n3)ccc12 [GW682569] | 0
Cl.Cl.NC[C@H](CC1CCCCC1)NC(=O)c1ccc(-c2ccnc3[nH]ccc23)s1 [GSK1581428] | 31
COc1cc2c(Nc3ccc(NC(=O)c4ccccc4)cc3)ncnc2cc1OCCCN1CCOCC1 [GSK301329] | 3
C[C@@H](Oc1cc(-n2cnc3ccc(-c4ccncc4)cc32)sc1C(N)=O)c1ccccc1Cl [GSK483724] | 0
NC(=O)Nc1sc(-c2ccc(F)cc2)cc1C(N)=O [GW789449] | 16
CN(c1ccc2c(c1)nc(NCc1ccc(F)cc1)n2C)c1ccnc(Nc2ccc(CS(C)(=O)=O)cc2)n1.Cl [GW813244] | 0
c1ccc(Oc2ccc(Nc3ccnc4ccc(-c5ccccn5)cc34)cc2)cc1 [GW407034] | 83
CS(=O)c1ccc(-c2coc3ccc(-c4n[nH]c(=O)o4)cc23)cc1 (centres unmarked) | 1
CCN1CCN(CCCC(=O)Nc2n[nH]c3nc(-c4ccc(O)cc4)c(Br)cc23)CC1 [SB-731579] | 0
CC(=O)c1c(-c2ccncc2)[nH]c(-c2ccncc2)c1C [GW493036] | 0
CSc1nccc(-c2c(-c3ccc(F)cc3)ncn2CCCN2CCOCC2)n1.Cl [SB-217146] | 0
CN1CCN(CCNc2nc3cc(Oc4ccc(NC(=O)Nc5cc(C(F)(F)F)ccc5F)cc4)ccc3[nH]2)CC1.Cl.Cl [GW768504] | 0
C[C@@H](Oc1cc(-n2cnc3cc(-c4ccncc4)ccc32)sc1C(N)=O)c1ccccc1Cl [GSK479719] | 0
O=C(Nc1cccc(Oc2ccc3nccn3n2)c1)Nc1cccc(C(F)(F)F)c1 | 0

Test system: T2, ERK3
T2 construct: gene MAPK6
Details: concentration: 1 μM,replicates: in singlicate; n = 1

SMILES | %Inh [%]
COc1ccc(Nc2nccc(N3CCC(NC(=O)c4cccc(C#N)c4)C3)n2)cc1 (centres unmarked) [GSK1379730] | 0
C[C@@H](Oc1cc(-n2cnc3cc(-c4cnn(C)c4)ccc32)sc1C(N)=O)c1ccccc1Cl [GSK580432] | 10
O=C(Nc1n[nH]c2cc(-c3ccco3)ccc12)C1CC1 [SB-737447] | 0
COC(=O)Nc1nc2cc(Oc3ccc(NC(=O)Nc4cc(C(F)(F)F)ccc4Cl)cc3)ccc2[nH]1.Cl [GW697465] | 6
Cc1cccc2c(-c3ccncc3)c(-c3ccc(F)cc3)nn12.Cl [GW461487] | 5
O=c1[nH]cc(-c2ccc(O)cc2)c2sc(-c3ccncc3)cc12 [GSK1033723] | 11
COc1cccc(CNC(=O)NC2CCN(c3ccnc(Nc4cc(OC)c(OC)c(OC)c4)n3)C2)c1 (centres unmarked) [GSK1379765] | 33
COc1cccc(OC)c1C(=O)Nc1cccc(-c2nn3ccccc3c2-c2ccnc(Nc3cccc(F)c3)n2)c1 [GSK361065] | 1
CC(=O)Nc1nc2cnc(Nc3cc(NC(=O)c4cccc(CC(C)(C)C#N)c4)ccc3C)nc2s1 | 0
CC(C)S(=O)(=O)N1CCN(Cc2ccc3c(c2)nc(NC(=O)c2ccsc2)n3C[C@H](O)c2ccccc2)CC1 [GW635815] | 1
Cc1ccc(Nc2ccnc(Nc3ccc4c(c3)CS(=O)(=O)C4)n2)cc1O.Cl [GW579362] | 51
Cc1nnc(-c2ccc3occ(-c4ccc(S(C)=O)cc4)c3n2)o1 (centres unmarked) | 0
O=C(Nc1cccc(C(F)(F)F)c1)c1cccc(Oc2ccc3nccn3n2)c1 | 0
CCCC(=O)Nc1n[nH]c2ncccc12 [SB-601436] | 0
C[C@@H]1CNc2c(sc3ccc4nc(-c5ccc(O)cc5)ccc4c23)C(=O)N1 | 0
COC(=O)c1cccc(NC(=O)NC2CCN(c3ccnc(NCc4ccc(F)cc4)n3)CC2)c1 [GSK1379860] | 14
CC(=O)Nc1ccc(-c2cc3ncnc(SCC(=O)O)c3s2)cc1 | 0
NC(=O)c1ccc(-c2cc3ncnc(SCC(=O)O)c3s2)cc1 | 0
C[C@@H]1CCN(C(=O)N2CCCC2)C[C@@H]1N(C)c1ncnc2[nH]ccc12 | 0

SMILES | %Inh [%]
CCn1c(-c2nonc2N)nc2cncc(Br)c21 [SB-738004] | 0
Cc1ccc(CC(=O)N2CCc3cc(-c4cn(C)c5ncnc(N)c45)ccc32)cc1 [GSK2634758] | 0
Nc1nccc(-c2ccc3c(N)n[nH]c3c2)n1 [GSK1034945] | 0
COc1cccc(C2=C(Nc3cccc(Cl)c3)C(=O)NC2=O)c1 [SB-341556] | 0
Cc1n[nH]c2cc(Nc3ccnc(Nc4cccc(CN5CCOCC5)c4)n3)ccc12 [GW682569] | 0
Cl.Cl.NC[C@H](CC1CCCCC1)NC(=O)c1ccc(-c2ccnc3[nH]ccc23)s1 [GSK1581428] | 0
COc1cc2c(Nc3ccc(NC(=O)c4ccccc4)cc3)ncnc2cc1OCCCN1CCOCC1 [GSK301329] | 0
C[C@@H](Oc1cc(-n2cnc3ccc(-c4ccncc4)cc32)sc1C(N)=O)c1ccccc1Cl [GSK483724] | 0
NC(=O)Nc1sc(-c2ccc(F)cc2)cc1C(N)=O [GW789449] | 0
CN(c1ccc2c(c1)nc(NCc1ccc(F)cc1)n2C)c1ccnc(Nc2ccc(CS(C)(=O)=O)cc2)n1.Cl [GW813244] | 0
c1ccc(Oc2ccc(Nc3ccnc4ccc(-c5ccccn5)cc34)cc2)cc1 [GW407034] | 4
CS(=O)c1ccc(-c2coc3ccc(-c4n[nH]c(=O)o4)cc23)cc1 (centres unmarked) | 0
CCN1CCN(CCCC(=O)Nc2n[nH]c3nc(-c4ccc(O)cc4)c(Br)cc23)CC1 [SB-731579] | 0
CC(=O)c1c(-c2ccncc2)[nH]c(-c2ccncc2)c1C [GW493036] | 0
CSc1nccc(-c2c(-c3ccc(F)cc3)ncn2CCCN2CCOCC2)n1.Cl [SB-217146] | 0
CN1CCN(CCNc2nc3cc(Oc4ccc(NC(=O)Nc5cc(C(F)(F)F)ccc5F)cc4)ccc3[nH]2)CC1.Cl.Cl [GW768504] | 0
C[C@@H](Oc1cc(-n2cnc3cc(-c4ccncc4)ccc32)sc1C(N)=O)c1ccccc1Cl [GSK479719] | 0
O=C(Nc1cccc(Oc2ccc3nccn3n2)c1)Nc1cccc(C(F)(F)F)c1 | 0
